Screening data from PubChem.
Sampled rows, rich in hits. Any-hit rate of the full collection: about 1.7%.
PTHR1 ag: agonists of human PTHR1 parathyroid hormone receptor; Q03431; HEK293 GP2 PTHR1 cells, GloSensor cAMP luminescence, 1 h; Potency, µM (titrated, usually from 115 µM), for the others: at the highest dose activation, actives largely listed as activators; 410,000 tested, 0.075% active; further: nearly all actives have a fitted effect of over 55% in size
Target sequence (Q03431 whole entry, looked up): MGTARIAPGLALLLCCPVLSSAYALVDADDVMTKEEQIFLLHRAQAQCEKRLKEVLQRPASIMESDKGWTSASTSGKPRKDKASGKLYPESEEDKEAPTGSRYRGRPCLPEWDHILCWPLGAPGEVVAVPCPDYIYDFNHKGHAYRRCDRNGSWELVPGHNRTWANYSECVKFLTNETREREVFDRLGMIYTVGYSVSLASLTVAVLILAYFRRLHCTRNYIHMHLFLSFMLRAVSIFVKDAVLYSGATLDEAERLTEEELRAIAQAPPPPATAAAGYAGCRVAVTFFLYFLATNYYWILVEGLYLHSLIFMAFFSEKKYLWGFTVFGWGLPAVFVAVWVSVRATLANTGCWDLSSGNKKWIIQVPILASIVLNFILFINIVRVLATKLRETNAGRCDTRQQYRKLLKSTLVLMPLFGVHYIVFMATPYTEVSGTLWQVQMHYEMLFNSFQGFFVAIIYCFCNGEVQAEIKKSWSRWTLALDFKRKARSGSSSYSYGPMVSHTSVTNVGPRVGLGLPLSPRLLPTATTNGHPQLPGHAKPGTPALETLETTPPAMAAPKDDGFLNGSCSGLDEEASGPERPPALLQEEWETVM
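HEK-293-derived GP2 cells expressing PTHR1 and a GloSensor cAMP reporter, 3,000/well, plated overnight, given luciferin plus IBMX (each 0.5 mM as added) for 1 h at 37 °C, then compound for 1 h at 37 °C. Luminescence was read after 15 min at room temperature.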
GLP1R cytotox: cytotoxicity counter-screen for GLP-1 receptor inverse agonists. HEK293 cAMP-luciferase reporter cells, luminescence, 24 h. Potency, µM (series often up to 38.3 µM), inactives show at the top dose activity change, negative = inhibition, hits mostly inhibitors. 410,000 tested, 0.13% active. AID 624418;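 further: loss of luciferase light is scored as toxicity; on the % scale 0 is the no-effect control and ±100 the full control effect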
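Quantitative HTS format, 1536 wells, 200 cells/uL seeded. Compounds: 23 nL, 24 h, 37 °C. Detection: luciferase reagent, luminescence at 12 min RT; decreased signal taken as cytotoxic.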
GLP-1R inv ag: GLP-1 receptor (human) inverse agonism; P43220; HEK293 GLP-1R CRE-luciferase, luminescence, 24 h; GLP-1R form is constitutively active; Potency, µM (top dose mostly 38.3 µM), for the others: top-dose activity change, negative = inhibition, usual class: inhibitors; 410,000 tested, 1.6% active; AID 624417; further: on the % scale 0 is the no-effect control and ±100 the full control effect; nearly all actives have a fitted effect of over 55% in size
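Readout was luciferase luminescence, measured 12 min after detection reagent at room temperature. Beforehand, GLP-1R reporter HEK293 cells had sat 12 h, then received compounds for 24 hr at 37 deg C.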
GLP-1R agonist: activates the human GLP-1 receptor; P43220; HEK293 GLP-1R CRE-luciferase, luminescence, 4-6 h; cells express a hypersensitive GLP-1R form; Potency, µM (highest dose often 45.6 µM), for the others: at the highest dose activation, hits mostly activators; 380,000 tested, 0.007% active; AID 624172; further: % of control where 0% means no effect
* hit, by the source's call; [ ] = remark or other dose. The call rests on the fitted dose curve; in most records, active means well fitted curve in the direction sought with a large enough effect; inconclusive means small, poorly fitted or top-dose-only effect, or another doubt; inactive means no such curve, though single readings can be large; an effect the other way counts as inactive or inconclusive. Potency means the concentration at half of the fitted maximal effect.

For C/C(=N\NC(=O)c1ccc(F)cc1)c1ccccn1 the results were PTHR1 ag -27%, GLP1R cytotox -27%, GLP-1R inv ag 1.1µM* and GLP-1R agonist 0%.
CN1CCN(C(c2cccs2)c2nnnn2Cc2ccc(F)cc2)CC1 (stereo unspecified) was read as PTHR1 ag inactive, GLP1R cytotox -2%, GLP-1R inv ag -16% and GLP-1R agonist -1%.
`O=C(N/N=C/c1c(F)cccc1Cl)C1CC1` gave PTHR1 ag -11%, GLP1R cytotox -22%, GLP-1R inv ag 11% and GLP-1R agonist 6%.
`Cc1cccc(NC(=S)NC2CCCC2)n1` gave PTHR1 ag -12%, GLP1R cytotox inconclusive, GLP-1R inv ag 4.5µM* and GLP-1R agonist 9%.
Screening CCCOc1ccccc1C(=O)N1CCC(c2nc3ccccc3s2)CC1 returned PTHR1 ag -3%, GLP1R cytotox 0% and GLP-1R inv ag -8%.
CCCCCCCCN1C(=O)[C@H](CC(=O)NCc2cccs2)C[C@@]2(C(=O)OCC)CCCC=C12 was read as PTHR1 ag -70%, GLP1R cytotox -18%, GLP-1R inv ag 10µM* and GLP-1R agonist -2%.
COc1ccc(Cl)cc1S(=O)(=O)N1CCN(C(=O)c2cc(-c3ccc(Br)cc3)n[nH]2)CC1 was read as PTHR1 ag -4%, GLP1R cytotox -19% and GLP-1R inv ag 10µM*.
Screening CCOC(=O)CN[C@@H](C(=O)N1CC[C@H]1C(=O)NCc1ccc(/C(N)=N/O)cc1)C1CCCCC1 returned GLP-1R agonist -1%.
For CCOC(=O)N1CCC(N(CCN(C)C)C(=S)Nc2cccc(Cl)c2)CC1 the results were PTHR1 ag -28%, GLP1R cytotox -5%, GLP-1R inv ag 11µM* and GLP-1R agonist -1%.
Screening CCc1ccc2oc(-c3ccc(OC)cc3)cc(=Nc3c(C)n(C)n(-c4ccccc4)c3=O)c2c1 returned PTHR1 ag -95%, GLP1R cytotox -11%, GLP-1R inv ag 10µM* and GLP-1R agonist -4%.
Screening CCN(CC)CCCNC(=O)c1ccc2c(c1)NC(=O)C(CS(=O)(=O)Cc1cccc(Br)c1)N2 (stereo unspecified) returned PTHR1 ag 16µM*, GLP1R cytotox -2% and GLP-1R inv ag -7%.
Screening CCN(CC)CCSc1nnc2c3cc(C)ccc3n(Cc3ccccc3)c2n1 returned PTHR1 ag -4%, GLP1R cytotox inconclusive, GLP-1R inv ag 13µM* and GLP-1R agonist 24%.
Screening CCCCOc1cccc(C(=O)Nc2ccc3oc(-c4cccnc4)nc3c2)c1 returned PTHR1 ag -36%, GLP1R cytotox 2% and GLP-1R inv ag -3%.
For OC(COC(c1ccccc1)c1ccccc1)CN1CCc2ccccc2C1 (stereo unspecified) the results were PTHR1 ag inactive, GLP1R cytotox -1%, GLP-1R inv ag 10µM* and GLP-1R agonist inconclusive.
Screening Cc1ccc2nc(SCC3CCCCO3)[nH]c2c1 (stereo unspecified) returned PTHR1 ag -92%, GLP1R cytotox 7%, GLP-1R inv ag 3.5µM* and GLP-1R agonist 2%.
Screening CO[C@@H]1[C@@H](OC2OC(C)C(OC3CC(C)(O)C(O)C(C)O3)C(N(C)C)C2O)[C@@H](CC=O)C[C@@H](C)[C@@H](OC2CCC(N(C)C)C(C)O2)/C=C/C=C/C[C@@H](C)OC(=O)C[C@H]1OC(C)=O (stereo partly specified) returned GLP-1R agonist -3%.
For CCOc1ccc(-c2n[nH]c(C)c2-c2ccccc2OC)c(O)c1 the results were PTHR1 ag -28%, GLP1R cytotox inconclusive, GLP-1R inv ag 5µM* and GLP-1R agonist 5%.
`CCn1c2ccccc2c2cc(N)ccc21` gave PTHR1 ag -16%[57.5 µM], GLP1R cytotox -21%, GLP-1R inv ag inconclusive and GLP-1R agonist -9%.
`CC(Cc1cccs1)NC(=O)Nc1cccc(Cl)c1` (stereo unspecified) gave PTHR1 ag -37%, GLP1R cytotox -2%, GLP-1R inv ag 11µM* and GLP-1R agonist 2%.
Screening CN1C(=O)c2cccc3c(S(=O)(=O)Nc4cccc(C(=O)O)c4)ccc1c23 returned PTHR1 ag -6%, GLP1R cytotox -7% and GLP-1R inv ag -2%.
For CC(CCc1ccccc1)NC(=O)CNC(=S)N(Cc1cccs1)C1CCCC1 (stereo unspecified) the results were PTHR1 ag -23%, GLP1R cytotox -3%, GLP-1R inv ag 5µM* and GLP-1R agonist 11%.
